Laboratory results published in PubChem BioAssay (NCI).
Compounds without any hit were thinned out: in the full panel of roughly 79,000, 15% have a hit. Unmarked numbers belong to inactive results. Activity calls are given as the source filed them. Cut-off read from the data, not from the text of the source: active = growth inhibition above about 70%; inactive = the rest.

Legend:
[1] = NCI Yeast Anticancer Drug Screen. Data for the rad50 strain (AID 155);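 note: 0% = growth of vehicle-only cultures of the same strain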; settings: S. cerevisiae rad50 strain growth inhibition, active compounds read high
Outline: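 Vehicle-treated cultures provide the reference for the growth inhibition reported for compound-exposed, repair-deficient yeast.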

[2] = NCI Yeast Anticancer Drug Screen. Data for the mec2-1 strain (AID 157); settings: S. cerevisiae mec2-1 strain, active compounds read high
Outline: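 Readout is yeast growth inhibition, normalised to vehicle-treated controls, in the mec2-1 strain exposed to compound.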

[3] = NCI Yeast Anticancer Drug Screen. Data for the sgs1 mgt1 strain (AID 161);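 note: 0% = growth of cultures given vehicle only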; settings: S. cerevisiae sgs1 mgt1 strain, active compounds read high
Outline: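 Yeast cells carrying a defined DNA-repair defect were exposed to test compounds. Growth inhibition was measured relative to vehicle-treated controls.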

[4] = NCI Yeast Anticancer Drug Screen. Data for the cln2 rad14 strain (AID 165);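 note: 0% = growth equal to vehicle treated cultures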; settings: S. cerevisiae cln2 rad14 strain, active compounds read high
Outline: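 Relative to vehicle controls, growth inhibition of compound-treated cln2 rad14 yeast was recorded.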

[5] = NCI Yeast Anticancer Drug Screen. Data for the bub3 strain (AID 167); settings: S. cerevisiae bub3 mutant strain, active compounds read high
Outline: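 Mutant yeast screening strain plus compound; vehicle-treated cultures serve as the 0% inhibition reference.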

[6] = NCI Yeast Anticancer Drug Screen. Data for the mlh1 rad18 strain (AID 175); settings: S. cerevisiae mlh1 rad18 strain growth inhibition, active compounds read high
Outline: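 Test agents were incubated with a yeast strain of defined genotype (DNA damage repair defect). Inhibition of growth was derived by comparison with vehicle-exposed cultures.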

[7] = at 5.0 µM (retest, dose inferred, filed as 0.5)
[8] = at 50.0 µM (retest, dose inferred, filed as 5.0)

Row | Compound | growth inhibition [1, 7] | growth inhibition [1, 8] | growth inhibition ([1]; at 50.0 µM) | growth inhibition [2, 7] | growth inhibition [2, 8] | growth inhibition ([2]; at 50.0 µM) | growth inhibition [3, 7] | growth inhibition [3, 8] | growth inhibition ([3]; at 50.0 µM) | growth inhibition [4, 7] | growth inhibition [4, 8] | growth inhibition ([4]; at 50.0 µM) | growth inhibition [5, 7] | growth inhibition [5, 8] | growth inhibition ([5]; at 50.0 µM) | growth inhibition [6, 7] | growth inhibition [6, 8] | growth inhibition ([6]; at 50.0 µM)
1 | O=C(C[n+]1ccccc1)N=N/C(C(=O)Nc1c(Cl)c(O)c2ccccc2c1O)=C1/C(=O)Oc2cc(O)ccc2C1=O | 15% | 98% (active) | 97.3% (active) | 23% | 98% (active) | 95.8% (active) | 19% | 98% (active) | 93% (active) | -15% | 96% (active) | 68.5% | 24% | 98% (active) | 90.8% (active) | 27% | 97% (active) | 94.6% (active)
2 | CCN(CC)CC(O)CNc1cc(C)nc(/N=C(\N)Nc2ccc(Cl)c(Cl)c2)n1 (configuration not stated) | 0% | 64% | 88.8% (active) | -21% | 34% | 57.3% | -11% | 54% | 87% (active) | -3% | 19% | 31.7% | -2% | 30% | 34.2% | 12% | 86% (active) | 81.2% (active)
3 | Cc1ccccc1-n1c(N)c(-c2nc3ccccc3[nH]2)sc1=S | 36% | 45% | 81.2% (active) | 22% | 50% | 70.7% (active) | 42% | 57% | 68.2% | 37% | 44% | 70.4% (active) | 41% | 55% | 83.1% (active) | 42% | 61% | 80.2% (active)
4 | COc1ccc2nc3cccc([N+](=O)[O-])c3c(NCCN(C)C)c2c1 | 86% (active) | 95% (active) | 80% (active) | 95% (active) | 98% (active) | 88.5% (active) | 87% (active) | 74% (active) | 84.5% (active) | 92% (active) | 97% (active) | 83% (active) | 36% | 96% (active) | 82.2% (active) | 92% (active) | 97% (active) | 79.6% (active)
5 | Clc1ccc(SSc2ccc(Cl)cn2)nc1 | 5% | 69% | 78.2% (active) | 6% | 96% (active) | 96.3% (active) | 17% | 96% (active) | 57.9% | -4% | 51% | 20.6% | -3% | 97% (active) | 82.8% (active) | 11% | 92% (active) | 81.1% (active)
6 | CCCC(=O)Nc1cc([N+](=O)[O-])ccc1O | -129% | 97% (active) | 99.3% (active) | -38% | 98% (active) | 90% (active) | -51% | 88% (active) | 63.2% | -57% | 84% (active) | 96.7% (active) | -57% | 97% (active) | 95.2% (active) | -127% | 93% (active) | 98% (active)
7 | Cc1ccc(SCc2ccc(Cl)cc2Cl)nn1 | -1% | 64% | 96.8% (active) | -16% | 85% (active) | 94% (active) | -4% | 85% (active) | 82.8% (active) | 0% | 20% | 25.9% | 12% | 61% | 93.8% (active) | -3% | 78% (active) | 94% (active)
8 | CCCCc1c2c(nc3c1CC/C(=C\c1ccccc1)C3=O)CCCC2 | -23% | 97% (active) | 65.8% | -7% | 98% (active) | 48.5% | -11% | 97% (active) | 69.6% | -1% | 97% (active) | 38% | -1% | 98% (active) | 54% | -19% | 97% (active) | 49.7%
9 | N#CS/C=C/SC#N | 99% (active) | 99% (active) | 99.5% (active) | 100% (active) | 100% (active) | 99.5% (active) | 99% (active) | 99% (active) | 99.5% (active) | 99% (active) | 100% (active) | 99.1% (active) | 100% (active) | 99% (active) | 99% (active) | 99% (active) | 100% (active) | 99.5% (active)
10 | Cc1oc2c(c1C(=O)c1ccccc1)C(=O)c1ccccc1C2=O | 33% | 99% (active) | 88.2% (active) | 19% | 99% (active) | 92.7% (active) | 31% | 99% (active) | 93.2% (active) | 22% | 98% (active) | 92.8% (active) | 39% | 99% (active) | 91.7% (active) | 25% | 99% (active) | 82% (active)
11 | COc1ccc(NS(=O)(=O)c2ccc(F)cc2)cc1 | -21% | -3% | 95.9% (active) | 1% | -12% | 99.3% (active) | -26% | -22% | 98.5% (active) | 6% | -22% | 97.5% (active) | 6% | -21% | 97.2% (active) | -15% | -18% | 98.5% (active)
12 | CCN(CC)CCC(=O)NC1c2ccc(Cl)cc2Oc2c(C)cccc21 (configuration not stated) | -23% | 21% | 54.6% | -1% | -7% | -14.2% | 2% | 19% | 40.6% | 18% | 51% | 15.2% | 3% | 7% | -30.5% | 8% | 44% | 17.6%
13 | C=C1C[C@H]2C=Nc3cc(OCCCOc4cc5c(cc4OC)C(=O)N4CC(=C)C[C@H]4C=N5)c(OC)cc3C(=O)N2C1 | 92% (active) | 95% (active) | 98.3% (active) | 94% (active) | 97% (active) | 98.7% (active) | 88% (active) | 94% (active) | 97.7% (active) | 92% (active) | 97% (active) | 98.3% (active) | 86% (active) | 95% (active) | 98.6% (active) | 92% (active) | 95% (active) | 98.7% (active)
14 | CCCCCNC(=O)c1ccc(Cl)c(Cl)c1 | 6% | 49% | 64.8% | 5% | 45% | 28.4% | 7% | 63% | 83.2% (active) | 16% | 41% | 33.5% | 10% | 59% | 64.9% | 1% | 62% | 64.6%
15 | CC(C)C12CCC3(CCC4C(C)(C(=O)O)CCCC4(C)C3C1)C(CN)C2 (configuration not stated) | 3% | 98% (active) | 97.3% (active) | 9% | 98% (active) | 95.5% (active) | 17% | 95% (active) | 94.9% (active) | -20% | 98% (active) | 97.8% (active) | -4% | 98% (active) | 96% (active) | 6% | 98% (active) | 93.3% (active)
16 | N#CSCC(=O)c1ccc2ccccc2c1 | 67% | 99% (active) | 90.8% (active) | 71% (active) | 99% (active) | 92.1% (active) | 97% (active) | 99% (active) | 93.5% (active) | 68% | 98% (active) | 91% (active) | 97% (active) | 98% (active) | 90.5% (active) | 57% | 99% (active) | 91.3% (active)
17 | COc1ccc(CCN2C(=O)C(=O)N(C3CCCCC3)C2=O)cc1OC | -1% | 2% | 75.4% (active) | -1% | 0% | 11.9% | -3% | -3% | 26.9% | -2% | 0% | 12.8% | -2% | -5% | 34.1% | -6% | -8% | 38.4%
18 | O=C(NCCCN1CCN(CCCNC(=O)c2cc(-c3ccccc3)nc3ccccc23)CC1)c1cc(-c2ccccc2)nc2ccccc12 | 49% | 95% (active) | 84.6% (active) | 30% | 95% (active) | 88.7% (active) | 26% | 75% (active) | 8.55% | 29% | 41% | 86.3% (active) | 30% | 64% | 86.1% (active) | 38% | 96% (active) | 81.9% (active)
19 | CCOC(=O)c1c(C)c2c(n1C)CCc1sc(N)nc1-2 | 14% | 66% | 96% (active) | 7% | 58% | 96.8% (active) | 5% | 65% | 98.3% (active) | -1% | 26% | 43.3% | 2% | 80% (active) | 96.7% (active) | -1% | 58% | 90.2% (active)
